These results are taken from PubChem BioAssay (NCATS).

SMILES strings stand for the structures. Records with an inconclusive call do not appear. Unmarked numbers belong to inactive results. Activity calls are given as the source filed them. Calls follow the shape of the dose curve; as a rule, active = well fitted curve in the direction sought with a large enough effect; inconclusive = small, poorly fitted or top-dose-only effect, or another doubt; inactive = no such curve, though single readings can be large; an effect the other way counts as inactive or inconclusive.

One assay concerns Es-2. The assay is described as follows: Primary qHTS to identify gynecologic anti-cancer compounds using libraries of approved drugs and bioactive compounds (AID 1345084). Also: nearly all actives have a fitted effect of over 55% in size. Also: potency is read from the fitted curve at half-maximal effect. The settings on record: Gynecologic cancer cell panel viability, ATPlite luminescence, 48 h; series mostly up to 57.5 µM. The essentials:
(§1)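 Cell viability after 48 h drug treatment, ATPlite luminescence readout; five doses.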

For a further assay, the system named is HeLa. The description is as above. The conditions noted are these: Gynecologic cancer cell panel viability, ATPlite luminescence, 48 h; series mostly up to 57.5 µM. The essentials:
as §1
(ATP-based viability assays read luminescence as a measure of living cells.)

The next assay concerns Hek293T. Described as above. The conditions noted are these: Gynecologic cancer cell panel viability, ATPlite luminescence, 48 h, control line for the selectivity index; series mostly up to 57.5 µM. The essentials: as §1
Another assay deals with JEG-3. Described as above. The settings on record: Gynecologic cancer cell panel viability, ATPlite luminescence, 48 h; series mostly up to 57.5 µM. An outline of the steps:
as §1

A further assay concerns OV90. Described as above. The conditions noted are these: Gynecologic cancer cell panel viability, ATPlite luminescence, 48 h; series mostly up to 57.5 µM. The essentials: as §1
A further assay deals with SKOV3. The assay is described as above. The conditions noted are these: Gynecologic cancer cell panel viability, ATPlite luminescence, 48 h; series mostly up to 57.5 µM. The essentials: as §1
In a further assay the test system is Tov-21-G. The assay is described as above. The conditions noted are these: Gynecologic cancer cell panel viability, ATPlite luminescence, 48 h; series mostly up to 57.5 µM. An outline of the steps: as §1
The test system of another assay is Tov112D. The assay is described as above. The conditions noted are these: Gynecologic cancer cell panel viability, ATPlite luminescence, 48 h; series mostly up to 57.5 µM. The essentials: as §1
Assay [1] can be described thus: Drug repurposing screens with cells derived from glioblastoma tumor samples (AID 1345199). Also: nearly all actives have a fitted effect of over 40% in size. Also: potency is read from the fitted curve at half-maximal effect. The settings on record: GBM patient neurospheres viability, ATP luminescence, 48 h. An outline of the steps: (§2)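 Primary testing used CD133+ neurospheres from four GBM patients, seven concentrations, 48 h exposure and ATP-based viability; confirmation added three slower-growing patient lines.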

Another assay relates to astro. Described as above. The settings on record: viability, ATP luminescence, 48 h; series mostly up to 45.9 µM. The essentials: as §2
In a further assay the test system is PA-1. Description: Primary qHTS to identify gynecologic anti-cancer compounds using libraries of approved drugs and bioactive compounds (AID 1345084). Also: nearly all actives have a fitted effect of over 55% in size. Also: potency is read from the fitted curve at half-maximal effect. The settings on record: Gynecologic cancer cell panel viability, ATPlite luminescence, 48 h; series mostly up to 57.5 µM. The essentials:
as §1
In general terms: In qHTS, concentration-response curves come from the screen itself.

Assay [2] in a line: qHTS assay to identify inhibitors of the type 1 interferon - major histocompatibility complex class I in skeletal muscle: Counter screen cell viability and HiBit confirmation (AID 1347412). Also: nearly all actives have a fitted effect of over 60% in size. The conditions noted are these: iHSKM muscle cells + IFN-b, HiBiT or CellTiter-Glo, 24 h; Potency: HiBiT unless noted; Viability, at 45.9 µM (top of the series). An outline of the steps:
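Duplicate plates, pinned identically: one read for HiBiT-tagged endogenous HLA-B luminescence, the other for ATP-content viability via CellTiter Glo. Cells were genome-engineered human myoblasts given 4 ng/ml IFN-b; compounds 12-pt, 1:3 from 46 uM final; 24 hr exposure.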

[3] abbreviates: at 45.9 µM (top of the series), tumour line B.
Setting [4] is: at 45.9 µM (top of the series), tumour line D.
[5] abbreviates: at 46.1 µM (top of the series), tumour line C.
Where [6] appears, read: at 46 µM (top of the series), tumour line A.
The mark [7] stands for this setting: at 20 µM (top of the series), tumour line C.
The mark [8] stands for this setting: at 21.2 µM (top of the series), tumour line B.
Where [9] appears, read: at 21.2 µM (top of the series), tumour line D.
% is scaled to controls: 0 for no effect and ±100 for the full control effect.

As for `CCCCCCCCCCCCCCCCCC(=O)OCC(O)CO` (stereo unspecified), the Potency entry in the assay with Es-2, with HeLa, in the assay on Hek293T, in the assay on JEG-3, in the assay with OV90 and in the assay with SKOV3 was “inactive” in each case. Besides, the Potency entry in the assay on Tov-21-G, in the assay with Tov112D and with astro was “inactive” throughout. Moreover, the values for the activity, negative = cell killing in [1] (setting [3]), in [1] (setting [4]) and in [1] (setting [5]) were -5.26%, -15.3% and 1%, respectively.

For `CN(C)CC/C=C1\c2ccccc2Sc2ccc(Cl)cc21`, the Potency result in the assay with Es-2, in the assay with HeLa, with Hek293T, with JEG-3, in the assay on PA-1 and with Tov-21-G was “inactive” throughout. In addition, the activity, negative = cell killing in assay [1] (setting [5]) is -26.8%. The Potency in assay [1] (tumour line A) was 6.31 µM (active); in assay [1] (tumour line D), 11.2 µM (active); in the assay on astro, 22.4 µM (active).

Regarding `C#C[C@]1(O)CC[C@H]2[C@@H]3CCC4=CC(=O)CC[C@@H]4[C@H]3CC[C@@]21C`, the Potency entry in the assay with Es-2, in the assay with Hek293T, in the assay with JEG-3, with SKOV3, in the assay with Tov-21-G and with Tov112D was “inactive” throughout. In the assay on astro, the Potency entry is “inactive”. For the same molecule, the Potency in the assay with HeLa is 3.55 µM (active); with PA-1, 17.8 µM (active). The activity, negative = cell killing in assay [1] (setting [3]) is -9.83%; in [1] (setting [4]), 3.81%; in assay [1] (setting [5]) it was -18.8%.

Take `CC(=O)Oc1ccc(C(=C2CCCCC2)c2ccc(OC(C)=O)cc2)cc1`: the Potency entry in the assay on Es-2, with HeLa, with Hek293T, in the assay on JEG-3, with PA-1 and in the assay with SKOV3 was “inactive” each time. Further, the Potency result in the assay on Tov-21-G and with Tov112D was “inactive” throughout. Also, the figures for the activity, negative = cell killing in assay [1] (setting [3]), in assay [1] (setting [4]) and in assay [1] (setting [6]) were -19.5%, -13.6% and -21.3%, respectively.

For `C[C@]12C=CC(=O)C=C1CC[C@@H]1[C@@H]2[C@@H](O)C[C@@]2(C)[C@H]1CC[C@]2(O)C(=O)CO`, the Potency entry with Es-2, in the assay with HeLa, in the assay on Hek293T, with JEG-3, in the assay on OV90 and in the assay with SKOV3 was “inactive” throughout. The Potency entry (with Tov-21-G; with Tov112D; with astro; in [2]) was “inactive” each time. In addition, the activity, negative = cell killing in assay [1] (setting [3]) is -12.2%; in assay [1] (setting [4]) it was -11.3%; in [1] (setting [6]) it was -29.3%; in assay [1] (setting [5]), -10.5%.

For `C/C=C(/C(=C/C)c1ccc(O)cc1)c1ccc(O)cc1`, the Potency entry in the assay with Es-2, with HeLa, in the assay on Hek293T, in the assay with JEG-3, in the assay with PA-1 and with Tov-21-G was “inactive” in each case. Also, the Potency result in the assay with Tov112D is “inactive”. In addition, the figures for the activity, negative = cell killing in [1] (setting [7]), in assay [1] (setting [8]) and in assay [1] (setting [9]) were -5.62%, -8.12% and -22.4%, respectively.

As for `CC(=O)Oc1ccc2c(c1)CC[C@@H]1[C@@H]2CC[C@]2(C)[C@@H](O)CC[C@@H]12`, the Potency entry in the assay with Es-2, in the assay on Hek293T, in the assay with JEG-3, in the assay with OV90, in the assay with SKOV3 and with Tov-21-G was “inactive” in each case. Besides, the results for the Potency (with HeLa; in [1] (tumour line A)) were 6.31 µM (active) and 12.6 µM (active), respectively. The activity, negative = cell killing in [1] (setting [5]) was -5.95%.

On to `Clc1ccc2c(c1)CCc1cccnc1C2=C1CCNCC1`, for which the Potency result in the assay on Es-2, with HeLa, in the assay with Hek293T, in the assay with JEG-3, in the assay on PA-1 and with Tov-21-G was “inactive” each time. Moreover, the Potency result in the assay on Tov112D was “inactive”. The activity, negative = cell killing in [1] (setting [5]) is 0.244%. Besides, the Potency was 5.01 µM (active) in assay [1] (tumour line A), 12.6 µM (active) in assay [1] (tumour line B) and 20 µM (active) in [1] (tumour line D).

In the case of `CN1CCN(CCCN2c3ccccc3Sc3ccc(S(=O)(=O)N(C)C)cc32)CC1`, the Potency result in the assay on Es-2, with HeLa, with Hek293T, with JEG-3, in the assay with SKOV3 and in the assay on Tov-21-G was “inactive” each time. Moreover, the Potency result in the assay with Tov112D and in the assay on astro was “inactive” throughout. The results for the activity, negative = cell killing in [1] (setting [7]) and in assay [1] (setting [8]) were 3.3% and -12.4%, respectively. Also, the Potency in assay [1] (tumour line A) was 7.94 µM (active).

For `CCCOC(C(=O)OC1CCN(C)CC1)(c1ccccc1)c1ccccc1`, the Potency result with Es-2, in the assay with HeLa, in the assay with Hek293T, with JEG-3, in the assay on PA-1 and in the assay on SKOV3 was “inactive” each time. Further, the Potency result in the assay with Tov-21-G and in the assay with Tov112D was “inactive” in each case.

For the molecule `CN1CCCC(CC2c3ccccc3Sc3ccccc32)C1` (stereo unspecified), the Potency entry in the assay with Es-2, with HeLa, in the assay on Hek293T, in the assay with JEG-3, in the assay on PA-1 and with Tov-21-G was “inactive” throughout. Further, the Potency entry in the assay with Tov112D was “inactive”. Besides, the activity, negative = cell killing in assay [1] (setting [7]) was 5.58%. Also, the results for the Potency in assay [1] (tumour line A) and in [1] (tumour line B) were 2.24 µM (active) and 12.6 µM (active), respectively.

In the case of `CC1(C)O[C@@H]2C[C@H]3[C@@H]4CCC5=CC(=O)CC[C@]5(C)[C@@]4(F)[C@@H](O)C[C@]3(C)[C@]2(C(=O)CCl)O1`, the Potency entry in the assay with Es-2, with HeLa, in the assay on Hek293T, in the assay with JEG-3, with PA-1 and in the assay on SKOV3 was “inactive” throughout. Also, the Potency entry in the assay with Tov-21-G and in the assay on Tov112D was “inactive” each time. Moreover, the activity, negative = cell killing was -1.51% in assay [1] (setting [7]); -4.88% in [1] (setting [8]); 2.26% in assay [1] (setting [9]); 3.38% in assay [1] (at 21.3 µM (top of the series), tumour line A).

Consider `O=C(Nc1ccc(Oc2ccc(Cl)cc2)c(Cl)c1)c1cc(I)cc(I)c1O`, for which the Potency result in the assay with Es-2, with HeLa, in the assay on Hek293T, in the assay with JEG-3, in the assay on PA-1 and in the assay on SKOV3 was “inactive” each time. The Potency entry with Tov-21-G and with Tov112D was “inactive” in each case.

Consider `O=C1OCCN1/N=C/c1ccc([N+](=O)[O-])o1`, for which the Potency result in the assay with Es-2, in the assay with HeLa, in the assay with Hek293T, in the assay with JEG-3, with OV90 and in the assay with SKOV3 was “inactive” each time. Also, the Potency result in the assay with Tov-21-G, in the assay with Tov112D and with astro was “inactive” in each case. The activity, negative = cell killing in assay [1] (setting [3]) was 4.9%; in assay [1] (setting [4]) it was -7.13%; in assay [1] (setting [6]) it was -29.3%; in assay [1] (setting [5]) it was 4.37%.

As for `Cc1c(C)n(Cc2ccccc2)c2ccc(C(=O)OCCN(C)C)cc12`, the Potency entry in the assay on Es-2, with HeLa, in the assay on Hek293T, in the assay on JEG-3, in the assay on OV90 and in the assay on Tov-21-G was “inactive” throughout. In addition, in the assay on Tov112D, the Potency entry was “inactive”. For the same molecule, in assay [1] (setting [5]), the activity, negative = cell killing is -16.7%. For the same molecule, the Potency in assay [1] (tumour line A) was 11.2 µM (active); in [1] (tumour line D) it was 10 µM (active).

Turning to `CCCCN1CCCC1C(=O)Nc1c(C)cc(C)cc1C` (stereo unspecified), the Potency entry in the assay on Es-2, in the assay with HeLa, with Hek293T, in the assay with JEG-3, in the assay with PA-1 and in the assay with SKOV3 was “inactive” each time. The Potency result in the assay with Tov-21-G, in the assay with Tov112D and with astro was “inactive” each time. The activity, negative = cell killing is -5.63% in assay [1] (setting [3]), -4.43% in assay [1] (setting [4]) and -15.9% in [1] (setting [5]). In addition, in assay [1] (tumour line A), the Potency was 22.4 µM (active).

On to `Cc1cc(N)c2cc(NC(=O)Nc3ccc4nc(C)cc(N)c4c3)ccc2n1`, for which the Potency result in the assay with Es-2, in the assay with HeLa, with Hek293T, with JEG-3, with PA-1 and in the assay with SKOV3 was “inactive” each time. Besides, the Potency entry with Tov112D was “inactive”.
